About 1,700 (0.5%) of roughly 340,000 compounds were called active. The full list was thinned out, with actives kept by preference. Unmarked numbers belong to inactive results. Cut-off read from the data, not from the text of the source: active = inhibition above about 40%; inactive = the rest.

The target of the test is Cysteine protease ATG4B (Homo sapiens) (UniProt Q9Y4P1). As to the kind of experiment: blockers of ATG4B cysteine protease activity – biochemical, fluorescence, uHTS, primary screen (AID 504462). Particulars: ATG4B cleavage of LC3-PLA2, NBD-HPC fluorescence, 1 h; at 8.33 µM; stronger effect = higher value.
Cysteine protease ATG4B (Homo sapiens), sequence (Q9Y4P1 whole entry, looked up): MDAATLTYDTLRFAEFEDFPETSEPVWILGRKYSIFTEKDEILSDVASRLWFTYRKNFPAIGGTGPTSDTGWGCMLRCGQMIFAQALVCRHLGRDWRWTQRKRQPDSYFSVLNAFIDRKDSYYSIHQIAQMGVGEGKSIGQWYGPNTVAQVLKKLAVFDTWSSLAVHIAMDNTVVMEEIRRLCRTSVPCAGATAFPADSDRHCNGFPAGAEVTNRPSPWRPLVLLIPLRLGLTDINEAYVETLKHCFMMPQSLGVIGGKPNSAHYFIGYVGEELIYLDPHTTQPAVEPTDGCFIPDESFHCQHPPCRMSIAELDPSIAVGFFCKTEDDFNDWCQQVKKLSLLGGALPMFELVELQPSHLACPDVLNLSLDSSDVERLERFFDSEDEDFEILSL
Take `COc1ccc(CNC(=O)CCCn2nc(C)c([N+](=O)[O-])c2C)cc1`: the inhibition (in general, the drop in the measured response relative to a control, in per cent) was 4.24%.
The value for `O=C(N/N=C/c1coc2ccccc2c1=O)c1cc2ccccc2o1` was 61.1% (active); that for `O=C(COC(=O)c1cccs1)NCc1cccs1` was -10.9%; that for `O=C(C1CC1)N1CCN=C1SCc1ccc(Cl)cc1` was -5.2%.
Regarding `CCS(=O)(=O)C1=NSC2=NC(=O)/C(=C\c3ccc(OS(=O)(=O)c4ccccc4)cc3)C(=N)N21`, the inhibition is 43.1% (active).
The value for `COC(=O)c1c(NC(=O)CN(c2ccc(C)c(C)c2)S(C)(=O)=O)sc2c1CCCC2` was -3.55%.
The value for `CC(=O)c1cc(-c2ccccc2)n(CCC(=O)NC2CCCCCC2)c1C` was -4.01%; that for `C#CCOc1ccc(/C=C2/C(=O)NN(c3ccccc3)C2=O)cc1OC` was 3.6%.
The value for `CN(CC(=O)NCc1ccc(Cl)cc1)S(=O)(=O)c1cccs1` was -5.56%; that for `C[C@H](CO)N1C[C@H](C)[C@@H](CN(C)S(=O)(=O)c2ccc(F)cc2)Oc2c(NC(=O)Nc3ccccc3)cccc2C1=O` was -16.4%; that for `CS(=O)(=O)Nc1ccc(C(=O)N2CCCC2)cc1` was -2.74%.
On to `CN(C)C(=O)c1ccc(NC(=O)COC(=O)c2cc3c(s2)CCCCC3)cc1`, for which the inhibition was -5.46%.
The value for `COc1ccc(C(=O)CC(=O)c2ccc(C)cc2)c(O)c1` was 1.97%; that for `CC(C)(C)C1CCc2c(sc3nc(SCC(N)=O)nc(N)c23)C1` (stereo not given) was 42.8% (active).
Next, `O=C(O)c1ccc([N+](=O)[O-])cc1Sc1ccsc1`: 5.83%; `CCc1ccc(C(CNc2nc(C(F)(F)F)nc3ccccc23)N(C)C)cc1` (stereo not given): 19.9%.
Next, `O=C1c2ccccc2C(=O)N1CCCc1nc(-c2ccccc2)no1`: 3.08%; `CCOC(=O)C1=C(C)c2ccccc2OC1(C)C(=O)OCC` (stereo not given): 2.41%.
For `O=C1c2ccccc2C(=O)N1CCCCCCN1C(=O)c2ccccc2C1=O`, the inhibition is 2.67%.
The value for `COc1ccccc1S(=O)(=O)c1c(C)cc(C)[nH]c1=O` was -5.56%.
The value for `Cc1cnc(C(=O)N2CCCC(N3CCN(c4ccccc4F)CC3)C2)cn1` (stereo not given) was 8.65%; that for `COc1ccc(NC(=O)COc2ccc(C(=O)c3ccc(F)cc3)cc2)cc1S(N)(=O)=O` was 97.7% (active).
Next, `CCOC(=O)c1c(-c2ccccc2)oc2cc(Br)c(O)cc12`: -6.47%.
`COc1ccc(Br)cc1C(=O)NC(=S)Nc1cc(-c2nc3ccccc3[nH]2)ccc1C`: the inhibition is 65% (active).
Next, `CCOn1c(SC(C)C)nc2ccccc2c1=O`: 7.51%; `S=C(NCc1ccco1)NCc1ccccc1Cl`: 13.4%.
In the case of `CC(=O)c1ccc(S(=O)(=O)NCc2nnnn2-c2ccccc2)cc1`, the inhibition was -3.36%.
Next, `O=C(C1CCN(S(=O)(=O)Cc2ccccc2)CC1)N1CCCc2ccccc21`: 13.8%; `Cn1cccc1C(=O)N1CCc2ccccc2C1`: -0.25%.
The value for `Cc1nn(-c2ccccc2)c(C)c1/C=N/NC(=O)CSc1nc2ccccc2c(=O)n1-c1ccccc1` was 45.1% (active).
Next, `O=C(COc1cc(Cl)c(Cl)cc1Cl)NC(=O)NC1CCCC1`: -1.73%.
Take `CC1O[C@H](OC2C(COC3OC(CO)C(O)[C@H](O)C3O)OC(OC3CC[C@]4(C)C(CC[C@@]5(C)[C@@H]4C=C[C@]46OC[C@@]7(CCC(C)(C)C[C@H]74)C(O)C[C@@]56C)C3(C)C)C(O)C2O)C(O)C(O)C1O` (stereo not given in full): the inhibition was -8.64%.
The value for `CCOC(=O)c1cnn(Cc2ccccc2Cl)c1N` was -5.17%; that for `Cc1ccccc1-n1c(C)cc(/C=C2\NC(=O)NC2=O)c1C` was -2.07%.
The value for `CCCc1[nH]nc2c1C(c1ccc(OC(=O)c3ccco3)cc1)C(C#N)=C(N)O2` (stereo not given) was 69.2% (active).
Next, `O=C(O)CCn1c(SCc2cc(=O)n3ccccc3n2)nc2ccsc2c1=O`: -6.86%; `Cc1ccc(Nc2ccc(C(N)=O)cc2[N+](=O)[O-])cc1`: 66.7% (active).
Regarding `O=C(Nc1ccccc1Cl)N1CCN(c2ccc3nncn3n2)CC1`, the inhibition is -9.87%.
The value for `CC1=CC2=NC(=O)/C(=C/c3coc4ccccc4c3=O)C(=N)N2O1` was -5.2%.
For `Fc1ccccc1N=C1Nc2cccc3cccc1c23`, the inhibition is -6.86%.
Turning to `CCOC(=O)N/N=C/c1cn(Cc2ccccc2Cl)c2ccccc12`, the inhibition was 48% (active).
The value for `CO/N=C/c1ccc(N2CCN(C(=O)c3cccc(Cl)c3)CC2)c([N+](=O)[O-])c1` was -0.58%; that for `O=C(O)C1=NN(c2c(F)c(F)cc(F)c2F)C(=O)CC1` was -1.19%.
Next, `CN(C(=O)c1cccc(NC(=O)Cc2ccc(NC(=O)C3CCN(C(=O)C4CCCCC4)CC3)cc2)c1)C1CCC1`: -6.18%; `CCN(C[C@H]1N[C@@](CC)(C(=O)OC)[C@H]2C(=O)N(Cc3ccccc3)C(=O)[C@@H]12)S(=O)(=O)c1ccc(C(F)(F)F)cc1`: 1.74%.
Next, `O=C(CCc1ccccc1)Nc1ccc(NC(=O)C2CC2)nc1`: -15.9%; `CC(C)CCn1c(=O)c2c(nc3n2CCCN3Cc2ccccc2)n(C)c1=O`: 3.87%; `O=C(c1cn2ccccc2n1)N1CCc2c([nH]c3ccccc23)C1c1ccccn1` (stereo not given): -13.7%.
Turning to `CCc1nn(-c2cc(Oc3cccc4ccccc34)nc(-c3ccccc3)n2)c(N)c1C#N`, the inhibition is -7.41%.
The value for `COC(=O)N/N=C/c1cn(CCCOc2ccc(C)cc2)c2ccccc12` was 40.3% (active); that for `COc1ccc(-c2[nH]nc3c2C(c2ccncc2)C(C#N)=C(N)O3)cc1` (stereo not given) was -11%.
In the case of `O=C(NCCCc1ccccc1)C(=O)c1c[nH]c2ccccc12`, the inhibition is 0.84%.
Next, `Cc1ccc(CNC(=O)c2ccccc2CCc2ccccc2)cc1`: 46.1% (active).
The value for `COc1ccc(/C=C2\N=C3CCCN3C2=O)cc1` was 0.67%; that for `O=C1c2ccccc2C(=O)N1CCC(c1ccccc1)c1ccco1` (stereo not given) was 15.9%; that for `Cc1cccc(CC(=O)Nc2c3c(nn2-c2cccc(Cl)c2)CS(=O)C3)c1` (stereo not given) was -6.51%.
Consider `CCOc1ccc(NC(=O)CSc2nc3c(c(=O)n2-c2ccccc2OC)SCC3)cc1`, for which the inhibition was -6.73%.
Take `Cc1cc(C(=O)N/N=C/c2ccc(O)c([N+](=O)[O-])c2)c(C)n1-c1ccc(F)cc1`: the inhibition is 23.4%.
The value for `CC1=C/C(=N\OS(=O)(=O)c2ccccc2)C=CC1=O` was -2.58%.
The value for `CCOC(=O)C1=C(C)N(C[C@@H]2CC[C@@H](Cc3ccc(-c4ccccc4)cc3)O2)C(=O)NC1c1ccc([N+](=O)[O-])cc1` (stereo not given in full) was 1.26%.
Regarding `COc1ccc(-n2nc3c(c2NC(=O)c2ccc(N4C(=O)CCC4=O)cc2)CSC3)cc1`, the inhibition is 1.88%.
Next, `CCOc1ccc2c(c1)C(c1ccc(C)cc1)=NNC(c1ccc(C)cc1)=N2`: 65.9% (active).
The value for `Cc1ccc(CNC(=O)CCN2C(=O)[C@@H]3Cc4ccccc4CN3C2=O)cc1` was 2.31%; that for `Cc1cccc(C=CC(=O)c2ccc(Cl)cc2)c1` was -4.71%.
The value for `CC(=O)c1c(C)[nH]c(C(=O)NCCCN2CCCC2)c1C` was -3.1%; that for `CCNC(=O)c1ccc(OCC(=O)Nc2ccc(F)cc2)c(OC)c1` was 2.31%; that for `COc1cccc(CNc2nc(C(F)(F)F)nc3ccccc23)c1` was 49% (active).
Turning to `Cc1cc([N+](=O)[O-])nn1CCCC(=O)Nc1cccnc1Cl`, the inhibition was -6.6%.
Next, `COC(=O)c1c(NC(=O)c2c(Cl)cnn2C)sc(C)c1C`: -7.14%.
The value for `COc1ccc(S(=O)(=O)Nc2cc(C)on2)cc1NC(C)=O` was -6.89%; that for `O=C(c1ccc(S(=O)(=O)N2CCCC2)cc1)N1CCN(c2ccccc2F)CC1` was 0.98%.
The value for `Cc1cc(NC(=O)CSc2nc(C(C)C)nc3sc4c(c23)CCC(C)C4)no1` (stereo not given) was -8.31%; that for `COc1ccc(OCCNC(=O)c2cc(C3CC3)nc3c2cnn3C(C)C)cc1` was -0.45%; that for `CNS(=O)(=O)c1cccc(C(=O)NC2CCCc3ccccc32)c1` (stereo not given) was 5.31%.
With `CCN(CC)C(=O)c1sc2nc(-c3ccccc3)ccc2c1N`, the inhibition is -13.8%.
The value for `CCOC(=O)N1CCC(NC(=O)Cn2cc3c(n2)CCCCC3)CC1` was -3.87%; that for `O=C(NCCS(=O)(=O)N1CCN(c2ccccc2F)CC1)c1ccc(Br)o1` was -9.9%; that for `Cn1cccc1/C=C1\SC(=S)N(NC(=O)c2ccc(Cl)cc2)C1=O` was 11.7%.
The value for `NC(=O)c1ccc(Nc2ccc3c(c2)CCC3)c([N+](=O)[O-])c1` was 29.8%.
The value for `COc1cccc(N2C(=O)CN(Cc3ccccc3)C2=S)c1` was 25.8%; that for `O=C1N=C(N2CCc3ccccc3C2)S/C1=C\c1ccc(O)cc1` was 67.7% (active); that for `O=C(CSc1nnc(-c2cccs2)n1Cc1ccccc1)N1CCc2ccccc2C1` was 31.5%.
With `Cc1nc2ccccc2c(C(=O)O)c1-c1ccccn1`, the inhibition is -2.51%.
Next, `COc1cc(C)c(S(=O)(=O)N2CCOCC2)c(C)c1C`: -9.43%.
Next, `CCOC(=O)c1ccc(NNC(C)=O)c([N+](=O)[O-])c1`: -7.65%; `NC(=O)Cc1ccc2c(c1)[nH]c1ccccc12`: 47.3% (active).
On to `CC(=O)c1c(N2CCOCC2)nc(=S)n(Cc2ccccc2)c1C`, for which the inhibition is -2.2%.
Next, `O=C1c2ccccc2C(=O)N1Cc1cc(-c2ccccc2Cl)no1`: 56.3% (active); `Cc1c(/C=N\NC(=O)c2cc3ccccc3o2)c2ccccc2n1C`: -15.2%.
`CC(C)Cc1ccc(C(C)C(=N)N)cc1` (stereo not given): the inhibition was 8.66%.

For the origin of these results see PubChem BioAssay AID504462 (Sanford-Burnham Center for Chemical Genomics, 2011).
